From PubChem BioAssay AID651812 (National Center for Advancing Translational Sciences (NCATS), 2012)
The campaign covered roughly 2,100 compounds. About 650 (31%) were called active. About 16% were inconclusive and are not listed. The call rests on the fitted dose curve; in most records, active means well fitted inhibition curve with a large enough effect; inconclusive means small, poorly fitted or top-dose-only effect; inactive means flat fitted curve, though single readings scatter. Some of the results follow.

Assay: qHTS for inhibitors of Vif-A3G interactions: Cherry picks; further: nearly all actives have a fitted effect of over 80% in size; on activity, negative = fluorescence increase: % of control where 0% means no effect
Settings: HeLa A3G-eYFP + Vif (tagged APOBEC3G with the HIV-1 protein that degrades it), 24 h; Potency: eYFP fluorescence increase; series mostly up to 36.9 µM; activity, negative = fluorescence increase: at the top concentration
Source text: The recent discovery and characterization of host restriction factors, which provide a potent defense to invading retroviruses, has provided new targets for antiviral drug development. APOBEC3G (A3G) and APOBEC3F (A3F) are potent cytidine deaminases that block HIV-1 replication; HIV-1 expresses the Vif protein, which counteracts A3G and A3F by binding to them and inducing their proteasomal degradation. The Vif-A3G and Vif-A3F interactions provide two potential targets for development of small molecules which can interfere with the ability of Vif to degrade A3G or A3F. […] To identify inhibitors that can interfere with Vif mediated degradation of A3G and A3F, we have developed Hela cell lines that stably express A3G or A3F tagged with eYFP at the C-terminal end (A3G-eYFP or A3F-eYFP, respectively) and Vif. In the absence of an inhibitor, Vif induces degradation of A3G-eYFP and A3F-eYFP, and the cells are not fluorescent. In the presence of an inhibitor, it is expected that Vif will be unable to degrade A3G-eYFP and/or A3F-eYFP, resulting in an increase in yellow fluorescence. In this assay, Vif A3G was screened against the cherry picks ordered from the MLSMR. NIH Chemical Genomics Center [NCGC] NIH Molecular Libraries Probe Centers Network [MLPCN] MLPCN Grant: MH093245 Assay Submitter (PI): Vinay Pathak, National Cancer Institute
A3G-Vif cells were harvested from T225 flask and resuspended in phenol free OPTI-MEM medium with 5% FBS. Then 5 uL of 140,000 cells/mL resuspended cells was dispensed into each well of low base Aurora COC 1,536-well plates (black walled, clear bottom) using a Multidrop Combi dispenser. After overnight culture at 37 deg C with 5% CO2, a total of 23 nL of compounds at 5 selected concentrations from the NPC or positive control (2 mM stock of MG132) in DMSO was transferred to each well of the assay plate using a pintool (Kalypsys, San Diego, CA), and the plates were further incubated at 37 deg C with 5% CO2 for 24 hours. After that, the plates were measured on Acumen Explorer (TTP Lab Tech). The fluorescence was detected by 488 nm/Ex and […].
Potency means the concentration at half of the fitted maximal effect.

activity, negative = fluorescence increase, inactive:
Cc1ccc(-c2cc(NC=O)c3ncc(-c4cccc(C(=O)N(C)C)c4)n3c2)cc1 -12.4%
C[C@]1(O)CC(=O)C=C[C@H]1Nc1ccccc1 3.1%
CCCCN1C(=O)/C(=C/C=C2/CC(C)(C)CN2C)SC1=S -28.2%
CC(NC1=CC(=O)c2cccnc2C1=O)C(O)c1ccccc1 (configuration not stated) -0.502%
CC12CC3CC(C)(C1)CC(C(=O)NC(=S)N1CCOCC1)(C3)C2 -2.7%
CN1C(=O)C(O)(C2COC(C)(C)CC2=O)c2cc(Br)ccc21 (configuration not stated) -6.11%
COc1ccc(COn2c(=O)c(C)[n+]([O-])c3ccccc32)cc1OC -5.61%
C=CCn1c(O)c(N=NC(=O)CNC(=O)c2ccco2)c2ccccc21 -8.63%
CC(=O)c1cccc(-c2ccnc3c2CC(C(=O)NCc2ccc(F)c(F)c2)O3)c1 (configuration not stated) -7.23%
N#CC1=C(N)Oc2ccc3ccc(O)cc3c2C1c1ccsc1 (configuration not stated) 1.71%
CCCC1=[N+](CC(=O)c2ccc(Br)cc2)CCn2cccc21 -10.6% [at 46.1 µM]
CC(=O)c1cccc(NC(=O)C2CCCN(S(=O)(=O)c3cccc4nonc34)C2)c1 (configuration not stated) -16.3% [at 46.1 µM]
Cc1cccc(NC(=O)/C(C#N)=C/c2cn(CC(=O)NCc3ccco3)c3ccccc23)c1C -14.4%
COc1ccc(CNCC(=O)Nc2ccccc2-n2cccc2)cc1 -5.31%
CCN(CC)c1ccc2c(cc1=O)[C@@H](NC)CCc1cc(OC)c(OC)c(OC)c1-2 -19.2%
CCCNC(=O)c1ccccc1NC(=O)c1ccc2c(c1)NC(=O)C(C)S2 (configuration not stated) -10.8%
CCOC(=O)C(=Cc1ccc(-n2ccnc2)cc1)C(=O)OCC -3.07%
O=C(/C=C/c1ccco1)NC(=S)Nc1ccc(N2CCCC2)cc1 -9.35%
c1ccc(-c2cccc(-c3ccccn3)n2)nc1 -1.7%
COCCCNC(=S)N/N=C/c1cccc(OC)c1O 10% [at 46.1 µM]
COc1ccccc1N1CCN(C(=O)c2cc(=O)c3cc(C)cc(C)c3o2)CC1 -4.1%
Cc1cc(C)nc(Nc2n[nH]c(COc3cccc4ccccc34)n2)n1 1.35%

Potency, active:
COCCN1C(=O)/C(=C/c2ccc(N3CCCC3)cc2C)SC1=S 2.59 µM
Cc1cc(/C=C2\SC(=S)N(Cc3ccco3)C2=O)c(C)n1-c1cccnc1 23.1 µM
CC[n+]1ccccc1/C=C/c1ccc(N(C)C)cc1 18.4 µM
CN(C)c1ccc(/C=C/c2cnnc3ccccc23)cc1 20.6 µM
Cc1ccc(-c2nc(-c3cc4cccc(OCc5cccc(F)c5)c4oc3=O)no2)cc1 18.4 µM
CC[N+](C)(C(=O)O)/C(=C\c1ccccc1)c1ccnc2ccccc12 (configuration not stated) 18.4 µM
CCn1nc(-c2ccccc2)c2nc3ccccc3nc21 16.4 µM
O=c1c(Cl)c2oc3ccccc3nc-2c2ccccc12 18.4 µM
CCOc1cc(/C=C(/C#N)C(=O)Nc2ccc(O)cc2)cc(Br)c1O 15.8 µM
CCOC(=O)CN1C(=O)S/C(=C/c2ccc(N3CCCCC3)o2)C1=O 5.8 µM
